Hits are enriched below; roughly 6% of the tested compounds scored in any of these assays.
D1 antag = human D1 dopamine receptor antagonism; P21728; HEK293 TREx D1 cells, calcium flux, dopamine EC80; active compounds read low; activity change, negative = inhibition, % at 10 µM; actives 3.2% (n = 360,000); AID 504652; in the data active = activity change below about -30%; also: % is scaled to controls: 0 for no effect and ±100 for the full control effect
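After overnight tetracycline induction at 30 C, force-coupled D1 HEK293 cells took up a no-wash calcium dye at room temperature. Compounds were added and monitored 180 s, and the response to EC80 dopamine was then recorded.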
D3 ag = D3 dopamine receptor (human) agonism; AID 652048; D3R DiscoveRx beta-arrestin cells, luminescence, 90 min; max activation, %; actives 0.58% (n = 410,000); in the data active = max activation above about 30%; also: 0% is about no effect
Target sequence (P35462 whole entry, looked up): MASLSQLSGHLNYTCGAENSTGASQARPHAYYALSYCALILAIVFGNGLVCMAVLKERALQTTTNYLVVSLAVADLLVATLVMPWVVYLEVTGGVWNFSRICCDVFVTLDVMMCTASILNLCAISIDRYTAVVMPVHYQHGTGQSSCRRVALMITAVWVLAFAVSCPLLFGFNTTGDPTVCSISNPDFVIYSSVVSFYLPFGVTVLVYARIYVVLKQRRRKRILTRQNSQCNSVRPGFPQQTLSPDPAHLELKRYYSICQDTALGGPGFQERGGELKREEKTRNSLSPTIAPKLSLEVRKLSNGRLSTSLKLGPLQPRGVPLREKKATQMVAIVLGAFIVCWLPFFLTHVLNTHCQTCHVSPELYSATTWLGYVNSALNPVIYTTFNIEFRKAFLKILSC
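Cells at 1500/well, incubated overnight, then treated with pinned compounds (dopamine as control) for 90 min at 37 degrees C. DiscoveRx reagent added for 30 - 60 minutes at room temperature; luminescence read.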
D1 potentiator = human D1 dopamine receptor positive modulation | P21728 | HEK293 TREx D1 cells, calcium flux, dopamine EC20 potentiation | potentiation, % at 10 µM | actives 0.036% (n = 360,000) | AID 504651; in the data active = potentiation above about 30%; also: 0% is about no effect
DRD3 antagonist = blocks the human D3 dopamine receptor; P35462; D3R cells, DiscoveRx beta-arrestin luminescence, antagonist mode; active compounds read low; max response, negative = inhibition, %; actives 2.5% (n = 360,000); in the data active = max response below about -50%; inconclusive = no clear call, values can overlap the other calls; also: % is scaled to controls: 0 for no effect and ±100 for the full control effect
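Cells expressing the human receptor were seeded at 1500 cells/well, incubated overnight at 37 degrees C in 5% CO2, then exposed to library compounds with dopamine controls for 90 minutes at 37 degrees C before luminescent detection.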
D1 ag = human D1 receptor agonism; P21728; HEK293 T-REx D1 cells, calcium flux, agonist mode; activation, % at 2 µM; actives 1% (n = 360,000); AID 504660; in the data active = activation above about 30%; also: 0% is about no effect
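Tetracycline-induced HEK293 TREx D1 cells, force-coupled to calcium signalling, were dye-loaded with a no-wash calcium kit. Compound was pin-added after a 10 s baseline. Fluorescence was read kinetically at 1 cycle/s for 180 s, with calcium rises flagged as agonism.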
Active calls of the source: *.

Screening O=C1CC(c2ccccc2)CC(=O)C1Sc1ccc(Cl)cc1 (configuration not stated) returned D1 antag 3, D3 ag -14, D1 potentiator -7, DRD3 antagonist -53* and D1 ag 1.
`CCOc1ccc(C(=O)/C=C/c2cn(CC(O)CN3CCc4ccccc43)c3ccccc23)cc1` (configuration not stated) gave D1 antag -20, D3 ag -6, D1 potentiator -5 and D1 ag 12.
Screening C=CCSc1nnc(-c2cc3c(C(F)(F)F)nn(C)c3s2)n1C returned D3 ag -4 and DRD3 antagonist 0.
For CCc1ccc(CNC(=O)c2ccc(NC(=O)N3CCCCc4ccccc43)cc2)cc1 the results were D1 antag 20, D3 ag 5, D1 potentiator 2 and D1 ag 0.
O=C(NCc1ccc2c(c1)OCO2)c1ccc(N2CCCCCC2)c([N+](=O)[O-])c1 was read as D1 antag -3, D3 ag -11, D1 potentiator -1, DRD3 antagonist -60* and D1 ag 3.
For COc1ccc(OCCSc2nc(C)nc3ccccc23)cc1 the results were D1 antag 6, D3 ag 55*, D1 potentiator 5, DRD3 antagonist 63 and D1 ag 11.
`CN(C)CC/C=C1\c2cc(F)ccc2CSc2ccccc21` gave D1 antag -93*, D3 ag -43, D1 potentiator -6, DRD3 antagonist -52* and D1 ag 23.
For CN1CCN(c2nc(Nc3cccc(C(F)(F)F)c3)nc(N3CCOCC3)n2)CC1 the results were D1 antag -6, D3 ag -30, D1 potentiator -12, DRD3 antagonist -98* and D1 ag 0.
`CCOC(=O)c1c(C)[nH]c(CCC(=O)NCc2cc(OC)c(OC)c(OC)c2)c1C` gave D1 antag -3, D3 ag 8, D1 potentiator -2 and D1 ag 1.
`O=C1c2ccccc2C(=O)c2c(O)c(O)cc(O)c21` gave D3 ag -92 and DRD3 antagonist -67*.
Cc1cc(OCCOCC[N+](C)(C)Cc2ccccc2)ccc1C(C)(C)CC(C)(C)C was read as D3 ag -21.
`N#C/C(=C\c1ccncc1)c1nc2ccccc2[nH]1` gave D1 antag -11, D3 ag -1, D1 potentiator 4, DRD3 antagonist -1 and D1 ag 5.
COc1ccc(C2CC(=O)Oc3c(C(CCN4CCN(c5ccccc5)CC4)c4ccc(N(C)C)cc4)c(OC)cc(OC)c32)cc1 (configuration not stated) was read as D1 antag 5, D3 ag -47, D1 potentiator -2, DRD3 antagonist -84* and D1 ag 0.
Screening O=S(=O)(N/N=C/c1ccc(Cl)cc1)c1ccc(Cc2ncc(C(F)(F)F)cc2Cl)s1 returned D3 ag 3, D1 potentiator -2, DRD3 antagonist -73* and D1 ag -2.
Screening CCn1c(=O)c2cc(C(=O)N(C)c3cc(C)ccc3C)sc2c2ccccc21 returned D1 antag -4, D3 ag -3, D1 potentiator 1 and D1 ag 2.
`O=C(O)CC1S/C(=N/N=C/c2ccc(-c3ccc(Cl)c([N+](=O)[O-])c3)o2)NC1=O` (configuration not stated) gave D1 antag 1, D3 ag -9, D1 potentiator 4, DRD3 antagonist -3 and D1 ag 1.
For Cc1ccccc1NC(=O)COC(=O)c1ccc(CSc2ccc(Cl)cc2)cc1 the results were D1 antag -15, D3 ag 11, D1 potentiator -13, DRD3 antagonist 42 and D1 ag 179*.
`Cc1cc(C)c(OCCCNC2CCCC2)c(Br)c1` gave D1 antag -1, D3 ag -18, D1 potentiator -4, DRD3 antagonist -53* and D1 ag 24.
For Cc1cc(C)c2c(n1)nn1c(C)c(CCC(=O)NCc3ccc(Cl)cc3)c(C)nc21 the results were D1 antag -5, D3 ag -4, D1 potentiator -2 and D1 ag 0.

Source: PubChem
